Results on 16 compounds are retold here after PubChem BioAssay (NCI).

This is part of a sample that, as a whole, favours compounds with a hit. Of some 83,000 tested, about 20% had one in any assay.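 In brief: 96-well plates, 48 h treatment, single concentration, percent growth endpoint.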 A number with no mark means an inactive call. The source made the active and inactive calls. How the source made its calls: active means growth percent below 10; inactive means the rest.

The subject of this test is MDA-MB-468 breast. Kind of test: NCI-60 one-dose screen, 48 h (100 = growth as untreated, 0 = no growth, -100 = all killed). The following applies: 10 µM unless noted.
As to `Cc1nc(Nc2ccc(S(=O)(=O)Nc3cc(C)on3)cc2)c2ccccc2n1`, the growth is 104%.
The value for `COc1ccc2c(c1)c(-c1nc(-c3cn(C)c4ncccc34)cs1)cn2CCO` was -16.8% (active); that for `CCCc1[nH]c(-c2cc(N)ccc2Cl)c2c1C(=O)CCCC2` was 93.7%; that for `Cc1c(C)c2c(c(C)c1NC(=O)/C=C\C(=O)O)CCC(C)(CCCC(C)CCCC(C)CCCC(C)C)O2` (stereo unspecified) was -45.3% (active).
The value for `CCN1CCCC(Nc2cc(C)nc(/N=C(/N)Nc3ccc(Cl)c(Cl)c3)n2)C1` (stereo unspecified) was -83.3% (active); that for `O=[N+]([O-])c1ccccc1Sc1ccccc1[N+](=O)[O-]` was 92.1%; that for `CCCCCCC(CC#N)(CCC)CCCC` (stereo unspecified) was 101%.
The result for `Fc1ccc(-c2ccnc3nc(-c4ccncc4)nn23)cc1` reads 111%.
In the case of `COc1cc2c(cc1O)c(=O)n(CCN(C)C)c1c3cc4c(cc3ncc21)OCO4`, the growth is -57.9% (active).
The result for `CC(C)C1CCCCC1O` (stereo unspecified) reads 107%; that for `NCCCOc1cc2ccccc2cc1C(=O)Nc1ccc(Cl)cc1OC(=O)c1cc2ccccc2cc1OCCCN`, -86% (active).
Take `Cc1ccc(C2CC(c3cccc(Nc4ccncc4)c3)=NN2c2cc(Cl)cc(Cl)c2)cc1` (stereo unspecified): the growth is -30% (active).
`CC(C)(C)c1ccc2oc(=O)n(SC(Cl)(Cl)Cl)c2c1`: the growth is 126%.
Regarding `CCN(CC)CCOc1ccc(C2=C(c3ccccc3)CCc3cc(OC)ccc32)cc1`, the growth is -44.2% (active).
The value for `CS(=O)CCCCCN=C=S` (stereo unspecified) was -11.3% (active).
The value for `COC(=O)c1cc(O)c2c(c1C(=O)OC)C[C@H]1[C@@H]3CC=C4C[C@@H](O)CC[C@]4(C)[C@H]3CC[C@]21C` was 35.3%.
